# Screening data: PubChem, Columbia University Molecular Screening Center
# The list is not random: actives were taken first. Their share in the collection is about 1.8%.
# E-sel TNF inh: TNF alpha driven E-selectin expression inhibition. inhibition, % at 2 µM. hit rate 0.71% among 120,000. HUVEC TNFa-induced E-selectin immunofluorescence, high content;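 active means inhibition above the batch mean plus 3 SD, and confirmed as a hit on visual image review, cut at about 43% in these data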;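 further: 0% = TNF-stimulated DMSO wells and 100% = unstimulated control wells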
# TNFa cytotox: toxic to HUVEC cells under TNF alpha stimulation; HUVEC TNFalpha-stimulated, Hoechst cell count, imaging; cell count reduction, % at 2 µM; hit rate 0.17% among 93,000;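 active means cell count reduction exceeding the screen mean by over 5 SD, scaled to untreated wells per plate, cut at about 78% in these data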;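 further: cells counted after 24 h of TNF alpha exposure following the 1 h pretreatment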
# HUVEC tox IL1B: toxic to HUVEC cells under IL-1B stimulation. HUVEC cell count loss, Hoechst imaging, IL-1B stimulated. cell count reduction, % at 2 µM. hit rate 0.41% among 94,000. AID 845;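 active means cell count reduction more than 3 SD above the screen-wide mean, cut at about 70% in these data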;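 further: normalized per plate to untreated control cells as the no-loss baseline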
# IL1B NFkB inh: blocks IL-1B driven NFkB nuclear translocation in HUVEC cells | hit rate 0.43% among 94,000 | AID 796 | HUVEC IL-1B NFkB p65 nuclear translocation imaging | inhibition, % at 2 µM;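 active means inhibition above about 30% together with a positive call from visual inspection of the well image, limit read from the data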;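 further: nuclear over cytoplasmic p65 intensity ratio measured by imaging; 0% = IL-1B stimulated DMSO wells and 100% = unstimulated DMSO wells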
# NFkB transloc pot: enhances IL-1B driven NFkB nuclear translocation; HUVEC IL-1B NFkB p65 nuclear translocation imaging; activation, % at 2 µM; hit rate 0.3% among 94,000; AID 819;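 active means activation above 40%, about the mean plus 3 SD, also judged a hit on visual image review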;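 further: percent activation is computed from the nuclear over cytoplasmic p65 intensity ratio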
# VCAM1 TNFa inh: reduces TNF alpha induced VCAM1 expression in HUVEC | AID 802 | HUVEC TNFa-induced VCAM-1 immunofluorescence, high-content imaging | inhibition, % at 2 µM | hit rate 0.48% among 95,000;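 active means inhibition above the batch mean plus 3 SD, with images confirmed as a hit by eye, cut at about 37% in these data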;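 further: 0% = TNF-stimulated DMSO wells and 100% = unstimulated control wells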
# Starred values were filed as active, the others as inactive; nt = no result shown.
SMILES,E-sel TNF inh,TNFa cytotox,HUVEC tox IL1B,IL1B NFkB inh,NFkB transloc pot,VCAM1 TNFa inh
O=C(O)c1ccc(C(=O)O)c(C(=O)c2ccccc2)c1,nt,-28,80*,19,-19,11
COc1ccc(S(=O)(=O)N(CC(N)=O)C2CCCCC2)cc1Cl,45*,-13,93*,-25,25,-3
O=C(Cn1nc(-c2ccccc2)ccc1=O)NCC1COCCO1 (centres undefined),nt,-16,89*,98*,-98,20
N#CCC(=O)N1CCN(C=O)CC1,-16,nt,nt,nt,nt,nt
O=C(Oc1ccc(-c2nnco2)cc1)N(c1ccccc1)c1ccccc1,-10,-6,-37,0,0,6
COc1ccc2cc(CCNC(=O)C(C)C)c(=O)[nH]c2c1,96*,nt,nt,nt,nt,nt
CC1=C(C#N)C(NC(=O)c2cccc(Cl)c2)(C(F)(F)F)C(=O)N1 (centres undefined),8,nt,nt,nt,nt,nt
CC(=O)c1cccc(NS(=O)(=O)N(C)C)c1,-27,5,-18,5,-5,-2
CCCCCCCCC(=O)NC(NC(=S)N1CCOCC1)C(Cl)(Cl)Cl (centres undefined),-10,3,-37,-41,41*,4
Cc1nc2ccccc2c(=O)n1/N=C/c1cccnc1,-20,nt,6,-2,2,19
N#C/C(=C/c1cc(Br)cs1)C(=O)NCC1CCCO1 (centres undefined),-4,-16,88*,97*,-97,-16
Nc1cc2c(cc1C(=O)c1ccc(Cl)cc1)OCCO2,10,-5,-2,-21,21,21
CC(=O)Nc1ccc(NC(=O)CSCCc2ccccn2)cc1,-18,1,-7,49*,-49,-7
COc1ccc(-c2cn(-c3ccc(C)cc3C)c(=O)[nH]2)cc1OC,-7,nt,nt,nt,nt,nt
CC(=O)Nc1nnc(SCc2ccc(F)cc2)s1,8,-8,80*,6,-6,3
Cc1nn(Cc2ccccc2)c(C)c1NC(=O)CSc1nc(C2CC2)nc2c1cnn2-c1ccccc1,-56,-1,-10,46*,-47,-1
CCOC(=O)c1ccc2[nH]c3c(c2c1)CCCCC3=O,-24,5,16,-41,41*,-6
COc1ccc(/C=N/n2cc(-c3ccccc3)nc2N)cc1,65*,nt,nt,nt,nt,nt
O=C(COC(=O)c1ccncc1)Nc1cc(Cl)ccc1Cl,15,-39,-10,-19,19,14
CC1SC2(NC1=O)C1CC3CC(C1)CC2C3 (centres undefined),-13,nt,nt,nt,nt,nt
CCCCn1ccnc1C(=O)c1cc(S(=O)(=O)N2CCOCC2)ccc1C,6,-28,-12,55*,-55,-8
O=C(O)COc1ccc(/C=N/n2cnc3scc(-c4cccs4)c3c2=O)cc1,93*,nt,nt,nt,nt,nt
CCOC(=O)c1[nH]c2cc3c(cc2c1NC(=O)CN1CCc2ccccc2C1)OCO3,-31,-19,7,-2,2,14
Cc1ccc(S(=O)(=O)NCc2ccc(C(=O)N(C)CCC#N)cc2)cc1,-2,9,-61,2,-2,-2
CCn1cc(S(=O)(=O)CC(=O)NC2CCCCC2)c2ccccc21,nt,0,-18,-1,1,-2
SMILES,E-sel TNF inh,TNFa cytotox,HUVEC tox IL1B,IL1B NFkB inh,NFkB transloc pot,VCAM1 TNFa inh
COc1ccc(OC)c(C(c2nnnn2CC2CCCO2)N2CCN(C)CC2)c1 (centres undefined),-8,-24,8,0,1,11
O=c1cc(-c2ccccc2)c2ccccc2[nH]1,65*,-17,-8,-4,4,10
CCOC(=O)c1cccc(NC(=O)CSc2nnc(C3CCCCC3)n2C)c1,-17,-5,-1,-22,22,26
Cc1sc2ncn(CCn3cnc4sc(C)c(C)c4c3=O)c(=O)c2c1C,17,7,9,57*,-57,3
O=C(Nc1cccc(-c2cn3ccccc3n2)c1)c1cccc(Cl)c1,57*,-25,3,1,-1,-2
Cc1c(Cl)c(-c2n[nH]c(=S)n2-c2ccc(F)cc2)nn1C,-18,-16,4,36*,-36,7
CCOc1cc(C2CC(=O)N3CN(C4CCCCC4)CSC3=C2C#N)ccc1O (centres undefined),nt,82*,29,3,-3,38
CCN(CC)C(=O)c1c2c(nc3ccccc13)-c1ccccc1CC2,nt,1,-13,-5,5,22
COC(=O)c1cc2c(s1)CS(=O)C2 (centres undefined),96*,nt,-12,6,-6,nt
COc1cccc(/C(O)=C2/C(=O)C(=O)N(Cc3cccnc3)C2c2ccco2)c1 (centres undefined),-23,10,-37,-3,3,4
CCCC1=Nc2cc(C(=O)NCCCOCC)ccc2Sc2ccccc21,-9,74,nt,nt,nt,94*
O=C(OCc1ccc(Cl)cc1Cl)c1ccncc1,-58,7,-24,-126,126*,17
Cc1cccnc1N(C(=O)Nc1ccccc1)C1=NCC(C)(C)S1,-5,57,10,3,-3,42*
CCOC(=O)C1=C(C)NC(SCC(=O)Nc2cc(C)on2)=C(C#N)C1c1cccs1 (centres undefined),-52,-5,-2,-2,2,14
Cc1noc(C)c1COc1ccc(C(=O)OCC(=O)Nc2ccc3ccccc3c2)cc1,0,7,92*,-4,4,-1
COc1ccccc1N1CCN(C(CNC(=O)c2ccco2)c2cccnc2)CC1 (centres undefined),nt,-24,-48,-5,5,0
COc1ccc(Br)cc1CN(C)CC(=O)Nc1cc(Cl)ccc1Cl,89*,nt,nt,nt,nt,nt
CCCC(=O)C1=C(O)C(C(=O)OC)C(C)(C)CC1=NC(C)(C)C (centres undefined),4,2,8,45*,-45,-22
Cc1ccc(/C=C/C2=Cc3c(sc(NC(=O)CSc4n[nH]c(N)n4)c3C#N)C(C)(C)C2)o1,-33,-30,-23,50*,-50,9
CCCN(CCC)CCNc1c(NC2CCN(C(=O)OCC)CC2)c(=O)c1=O,8,-20,4,-11,11,-4
Cc1ccc(C(=O)/C=C/c2ccc(Br)cc2)o1,48,-7,2,-16,16,-11
COc1ccc(S(=O)(=O)NCc2csc(-c3cccnc3)n2)cc1,70*,-23,2,-23,23,-1
CC(=O)c1cccc(NC(=O)c2cc(-c3ccc(F)cc3)on2)c1,nt,73,27,1,-1,71*
COc1cccc(N2CC(C(=O)Nc3nnc(SCC(=O)c4ccccc4)s3)CC2=O)c1 (centres undefined),61*,nt,nt,nt,nt,nt
CCCN1CCc2[nH]c(=S)[nH]c(=O)c2C1,68*,nt,nt,nt,nt,nt
CCOC(=O)C1CCC2(CC1)C(C#N)=C(N)Oc1n[nH]c(C)c12 (centres undefined),-14,-39,-24,4,-4,-6
CCOC(=O)Cc1c(C)nc2c(-c3ccccc3)c[nH]n2c1=O,96*,nt,nt,nt,nt,nt
CC1CC(Nc2ccccc2)=CC(=O)O1 (centres undefined),44*,-5,7,6,-5,16
